Experimental data as given in PubChem BioAssay (NCATS).
“And” between values parts separate entries of the source, which are not always exact repeats. Equal values may be shown once. Unmarked numbers belong to inactive results. Inconclusive results are not listed. The source made the active and inactive calls. Unless noted, the call rests on the fitted dose curve; in most records, active means well fitted curve in either direction with a large enough effect (not every such curve was filed as active); inconclusive means small, poorly fitted or top-dose-only effect, or another doubt; inactive means flat fitted curve, though single readings scatter.

What was measured:
[1] = AP1 Signaling Pathway (AID 357);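 further: ME-180 reporter cells stimulated with EGF at its EC50 level; on the % scale 0 is the no-effect control and ±100 the full control effect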
Outline: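 A ratiometric CCF4 readout (405 nm excitation; 460 and 530 nm emission) quantified AP-1-driven beta-lactamase in ME-180 cells after 5 h with compound and EC50 EGF; AC50 values were derived for activators and inhibitors.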

[2] = molecular target: Cytochrome P450 1A2 (Homo sapiens) (UniProt P05177); assay: p450-cyp1a2 (AID 410; calls by dose curve; further: potency means the concentration at half of the fitted maximal effect;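 on activity change, negative = inhibition: -100% = full effect of reference inhibitor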)
Sequence of Cytochrome P450 1A2 (Homo sapiens) (P05177 whole entry, looked up): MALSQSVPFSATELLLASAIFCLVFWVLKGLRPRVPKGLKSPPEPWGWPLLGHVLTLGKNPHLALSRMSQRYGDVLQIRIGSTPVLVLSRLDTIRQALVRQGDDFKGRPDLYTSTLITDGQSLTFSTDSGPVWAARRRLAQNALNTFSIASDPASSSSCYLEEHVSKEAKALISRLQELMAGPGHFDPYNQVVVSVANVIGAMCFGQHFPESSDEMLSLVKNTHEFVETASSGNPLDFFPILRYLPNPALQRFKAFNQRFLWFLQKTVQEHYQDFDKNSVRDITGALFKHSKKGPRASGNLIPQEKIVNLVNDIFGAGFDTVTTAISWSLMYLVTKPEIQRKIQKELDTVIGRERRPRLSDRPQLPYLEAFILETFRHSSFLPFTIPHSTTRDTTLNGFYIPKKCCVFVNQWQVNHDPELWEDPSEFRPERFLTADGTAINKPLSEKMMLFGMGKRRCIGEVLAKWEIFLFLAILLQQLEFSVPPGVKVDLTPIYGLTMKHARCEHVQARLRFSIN
Outline: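 20nM CYP1A2 with 100uM Luciferin-ME (at Km) in 100mM KPO4; compound preincubated 10 min, NADPH regeneration added, 60 min at room temperature. Luciferin quantified by luminescence after detection reagent; normalized to 57 uM furafylline.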

[3] = NFAT Signaling Pathway (AID 444); details: Jurkat NFAT-bla M1, carbachol, beta-lactamase ratio, 5 h;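 further: carbachol stimulus at about its EC50 of 1 µM final; on the % scale 0 is the no-effect control and ±100 the full control effect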
Outline: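 Read-out: CCF4 FRET ratio (460 nm/530 nm) after 1 h RT dye loading, used for %activity and AC50 from titration series. Cells: Jurkat NFAT-β-lactamase/M1 line, treated with compound plus 1 uM carbachol for 5 h, 37 °C.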

[4] = Stat Signaling Pathway (AID 446);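 further: ME-180 cervical cancer cells given 40 pM IL-6 alongside compound; SIE-controlled beta-lactamase reporter measured as 460/530 nm FRET emission ratio; on the % scale 0 is the no-effect control and ±100 the full control effect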
Outline: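 IL-6/STAT signaling read in ME-180 cells via an SIE beta-lactamase reporter. Stimulus was 40 pM IL-6 (its AC50) for 5 hrs, so both activation and inhibition register.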

[5] = molecular target: Glucocorticoid receptor (Homo sapiens) (UniProt P04150); assay: GR-GFP Redistribution (AID 450;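 active means compounds whose dose series gives a full or clear partial fitted curve of increased nuclear translocation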; further: potency means the concentration at half of the fitted maximal effect); details: U2OS GR-GFP nuclear translocation, laser cytometry, 2 h
Sequence of Glucocorticoid receptor (Homo sapiens) (P04150 whole entry, looked up, the tested form may be a part): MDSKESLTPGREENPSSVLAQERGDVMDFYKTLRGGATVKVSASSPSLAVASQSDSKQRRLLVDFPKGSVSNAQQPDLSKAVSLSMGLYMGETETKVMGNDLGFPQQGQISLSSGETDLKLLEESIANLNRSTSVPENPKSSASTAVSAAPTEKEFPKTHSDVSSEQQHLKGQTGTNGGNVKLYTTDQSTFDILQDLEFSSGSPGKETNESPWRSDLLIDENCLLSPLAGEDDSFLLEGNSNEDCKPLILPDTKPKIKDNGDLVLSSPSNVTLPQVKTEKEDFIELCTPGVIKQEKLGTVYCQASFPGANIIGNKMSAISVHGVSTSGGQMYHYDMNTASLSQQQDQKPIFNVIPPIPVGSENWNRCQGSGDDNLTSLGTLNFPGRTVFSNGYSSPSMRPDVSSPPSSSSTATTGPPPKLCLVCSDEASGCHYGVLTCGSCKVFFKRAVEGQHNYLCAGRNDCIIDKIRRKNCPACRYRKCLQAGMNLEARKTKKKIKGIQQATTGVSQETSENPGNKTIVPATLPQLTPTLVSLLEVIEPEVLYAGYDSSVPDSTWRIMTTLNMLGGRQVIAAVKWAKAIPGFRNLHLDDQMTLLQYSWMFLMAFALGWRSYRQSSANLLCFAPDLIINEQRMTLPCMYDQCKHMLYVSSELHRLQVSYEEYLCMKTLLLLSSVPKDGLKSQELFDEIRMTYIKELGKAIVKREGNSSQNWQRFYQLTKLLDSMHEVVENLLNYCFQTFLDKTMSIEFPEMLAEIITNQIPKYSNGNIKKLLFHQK

[6] = molecular target: Glucocorticoid receptor (Homo sapiens) (UniProt P04150); assay: GR-EFC Redistribution (AID 451; calls by dose curve; further: potency means the concentration at half of the fitted maximal effect); details: CHO-K1 GR-EFC translocation, beta-gal luminescence, 2 h
Outline: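 Translocation of GR-ED fusion to nuclear EA restores b-gal, read by luminescence after 1 h room-temperature detection. Engineered CHO-K1 biosensor cells, 1,000/well, exposed 2 h at 37 C to titrations up to 46 uM final.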

[7] = molecular target: Mitogen-activated protein kinase 10 (Mus musculus) (UniProt Q61831); assay: JNK3 AlphaScreen Assay (AID 530);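 further: kinase came from lysate of stimulated human HepG2 cells; signal reports phosphorylation of biotinylated GST-cJun 1-79 at Ser73 with 10 µM ATP; on the % scale 0 is the no-effect control and ±100 the full control effect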
Outline: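 Compound titrations were preincubated 15 minutes at room temperature with substrate, antibody and pre-activated JNK3-containing HepG2 lysate. Reactions were started with 10 uM ATP and stopped with EDTA-containing bead buffer for AlphaScreen detection.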

[8] = Cell Viability - BJ (AID 421; calls by dose curve;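 further: potency means the concentration at half of the fitted maximal effect; cells exposed to compound for 40 hours at 37 °C before readout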); details: BJ fibroblast viability, qHTS
Outline: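 Quantitative HTS: ATP depletion in BJ cells after 40 hr compound exposure in complete culture medium, detected with CellTiter-Glo; AC50 from standard Hill fits.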

[9] = Cell Viability - Jurkat (AID 426;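 active means dose-dependent loss of cell ATP signal giving a full or clear fitted curve, ranked by lower potency value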; further: potency means the concentration at half of the fitted maximal effect); details: qHTS
Outline: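 Jurkat (Clone E6-1) cells, 5000/well in complete medium, exposed to compounds for 40 hr at 37C; intracellular ATP measured by CellTiter-Glo luminescence after 20 min at room temperature. AC50 from Hill fits.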

[10] = Cell Viability - Hek293 (AID 427;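 active means compounds whose dose-response curve shows a full or clear partial loss of cell viability, called from curve shape rather than a numeric limit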;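 further: potency means the concentration at half of the fitted maximal effect; cells exposed to compound for 40 hours at 37 °C before reading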); details: qHTS
Outline: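 AC50 values derive from Hill-modelled concentration-response of ATP-based luminescence, normalized between DMSO-only and 100 uM tamoxifen controls. Cells were exposed in complete culture medium for 40 hr at 37 °C before detection.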

[11] = Cell Viability - HepG2 (AID 433; calls by dose curve;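 further: potency means the concentration at half of the fitted maximal effect; potency for ATP loss meaning cytotoxicity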); details: qHTS
Outline: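 In this qHTS format, a 40 h, 37 °C compound incubation of HepG2 cells in complete medium precedes a 20 min CellTiter-Glo step at room temperature. Tamoxifen and doxorubicin serve as positive controls; Hill-equation fits yield AC50.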

[12] = Cell Viability - MRC5 (AID 434; calls by dose curve;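 further: potency means the concentration at half of the fitted maximal effect; potency reflects cytotoxicity seen as loss of intracellular ATP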); details: MRC5 lung fibroblast viability, qHTS
Outline: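 qHTS cytotoxicity in human lung fibroblast MRC5 cells; 40 hr treatment, 37 °C; cellular ATP by luciferase luminescence; DMSO = 0%, 100 uM tamoxifen = 100% inhibition; Hill-fit AC50.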

[13] = Cell Viability - SK-N-SH (AID 435; calls by dose curve;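 further: potency means the concentration at half of the fitted maximal effect; compound exposure lasted 40 h at 37 °C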); details: SK-N-SH neuroblastoma cell viability qHTS
Outline: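 Human neuroblastoma line, 40 h exposure at 37 °C, ATP quantified via luciferase luminescence; DMSO and 100 uM tamoxifen define 0 and 100% inhibition for AC50 fitting.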

[14] = Cell Viability - N2a (AID 540; active means well fitted curve in the direction sought with a large enough effect; an effect the other way counts as inactive or inconclusive;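 further: plate controls were DMSO alone for no effect and tamoxifen control for full effect; nearly all actives have a fitted effect of over 45% in size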)
Outline: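 Mouse neuroblastoma N2a cells, 1500/well, exposed to compounds 40 h at 37 °C in complete medium. Viability measured as cellular ATP by CellTiter-Glo luminescence; AC50 from Hill fits of concentration-response.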

[15] = Cell Viability - NIH 3T3 (AID 541; active means well fitted curve in the direction sought with a large enough effect; an effect the other way counts as inactive or inconclusive;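 further: plate controls were DMSO alone for no effect and tamoxifen positive control for full effect; nearly all actives have a fitted effect of over 25% in size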); details: NIH 3T3 cell viability, qHTS; activity change, negative = cytotoxicity: at 92.2 µM (top of the series)
Outline: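 Mouse NIH 3T3 fibroblasts, 1000 cells/well, rested 5 hr at 37 °C, then exposed to compound for 40 hr at 37 °C in complete medium. Viability read as intracellular ATP by CellTiter-Glo luminescence; AC50 from Hill-equation fits of concentration-response data.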

[16] = Cell Viability - HUV-EC-C (AID 542; active means well fitted curve in the direction sought with a large enough effect; an effect the other way counts as inactive or inconclusive; further: on the % scale 0 is the no-effect control and ±100 the full control effect; nearly all actives have a fitted effect of over 35% in size)
Outline: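 HUV-EC-C human vascular endothelial cells, 1000/well, exposed to compound for 40 hr at 37 °C in complete medium. Intracellular ATP was read by CellTiter-Glo luminescence. AC50 came from Hill-equation fits of concentration-response data.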

[17] = Cell Viability - H-4-II-E (AID 543; active means well fitted curve in the direction sought with a large enough effect; an effect the other way counts as inactive or inconclusive; further: on the % scale 0 is the no-effect control and ±100 the full control effect; nearly all actives have a fitted effect of over 35% in size)
Outline: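 Rat hepatoma H-4-II-E cells, 1500 per well, treated 40 h at 37 °C in complete medium. Cellular ATP read by CellTiter-Glo luminescence; AC50 from Hill fits of concentration-response.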

[18] = Cell Viability - SH-SY5Y (AID 544; active means well fitted curve in the direction sought with a large enough effect; an effect the other way counts as inactive or inconclusive;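 further: 0% = DMSO alone and -100% = 100 µM tamoxifen; nearly all actives have a fitted effect of over 55% in size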); details: SH-SY5Y neuroblastoma cell viability; viability change, negative = cytotoxic: at 92.2 µM (top of the series)
Outline: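 SH-SY5Y human neuroblastoma cells (1500/well) incubated 5 h, then compound-treated 40 h at 37 °C in complete medium. Viability read as intracellular ATP by CellTiter-Glo luminescence after 20 min; AC50 from Hill-equation fits of qHTS concentration-response.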

[19] = Cell Viability - Renal Proximal Tubule (AID 545; active means well fitted curve in the direction sought with a large enough effect; an effect the other way counts as inactive or inconclusive;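 further: 0% = DMSO only and -100% = 100 µM tamoxifen; nearly all actives have a fitted effect of over 40% in size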)
Outline: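 In this qHTS format, normal rat kidney-derived proximal tubule cells in complete culture medium receive compound titrations, then sit 40 hours at 37 °C before luciferase-based ATP quantitation; potency is reported as AC50 from concentration-response curves.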

[20] = molecular target: Lysosomal acid glucosylceramidase (Homo sapiens) (UniProt P04062); assay: Glucocerebrosidase-p2 (AID 348; in the data active means potency below about 10 µM; further: potency means the concentration at half of the fitted maximal effect); details: purified GBA, blue fluorogenic substrate, 40 min
Sequence of Lysosomal acid glucosylceramidase (Homo sapiens) (P04062 whole entry, looked up): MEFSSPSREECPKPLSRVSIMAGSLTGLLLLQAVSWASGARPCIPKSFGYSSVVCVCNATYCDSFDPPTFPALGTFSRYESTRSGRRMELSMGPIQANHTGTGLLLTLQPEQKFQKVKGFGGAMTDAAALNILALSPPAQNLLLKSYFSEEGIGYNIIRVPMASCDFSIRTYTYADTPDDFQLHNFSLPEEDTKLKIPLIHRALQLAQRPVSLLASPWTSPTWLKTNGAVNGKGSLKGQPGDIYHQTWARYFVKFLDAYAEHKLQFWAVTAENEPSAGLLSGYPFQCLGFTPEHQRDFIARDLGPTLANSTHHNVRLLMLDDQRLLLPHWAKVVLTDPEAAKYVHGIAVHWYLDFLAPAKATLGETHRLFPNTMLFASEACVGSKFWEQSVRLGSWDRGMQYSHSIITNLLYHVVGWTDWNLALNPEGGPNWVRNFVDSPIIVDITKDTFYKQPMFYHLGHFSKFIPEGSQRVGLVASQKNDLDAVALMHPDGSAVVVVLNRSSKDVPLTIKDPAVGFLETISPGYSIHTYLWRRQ
Outline: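 Compounds titrated from 0.6 nM upwards against 0.2 nM enzyme in pH 5.9 citric acid/KH2PO4, taurocholate, tween-20; blue fluorogenic substrate 80 uM, 40 min room temperature, stopped and read Ex 365/Em 440 for AC50.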

[21] = at 17.2 µM (top of the series) unless noted

CCOC(=O)c1ccc(N)cc1
outcome [1]: inactive | Potency [2]: 2 µM (active) | activity change, negative = inhibition [3, 21]: -2.56% | outcome [4]: inactive | Potency [5]: > 20.6 µM | Potency [6]: > 20.6 µM

COc1cc(N)c(Cl)cc1C(=O)NC1CCN(Cc2ccccc2)CC1
outcome [1]: inactive | Potency [2]: 12.6 µM (active) | activity change, negative = inhibition [3, 21]: -14.7% | outcome [4]: inactive | Potency [5]: > 20.6 µM | Potency [6]: > 20.6 µM

CC(C)(C)NC[C@H](O)COc1cccc2c1CCCC2=O
outcome [1]: inactive | Potency [2]: inactive | activity change, negative = inhibition [3, 21]: -6.3% and -2.31% | outcome [4]: inactive | Potency [5]: > 20.6 µM | Potency [6]: > 20.6 µM

Cc1cc(-c2ccccc2)nnc1NCCN1CCOCC1
outcome [1]: inactive | Potency [2]: 10 µM (active) | activity change, negative = inhibition [3, 21]: -10.7% and -25.7% | outcome [4]: inactive

CN(C)CCC[C@@]1(c2ccc(F)cc2)OCc2cc(C#N)ccc21
outcome [1]: inactive | Potency [2]: inactive | outcome [4]: inactive | Potency [5]: > 46 µM | Potency [6]: > 46 µM

CC(=O)O[C@]1(C(C)=O)CC[C@H]2[C@@H]3C=C(Cl)C4=CC(=O)CC[C@]4(C)[C@H]3CC[C@@]21C
outcome [1]: inactive | activity change, negative = inhibition [3, 21]: -29% | outcome [4]: inactive

NC(N)=NCc1cccc(I)c1
outcome [1]: inactive | Potency [2]: 12.6 µM (active) | activity change, negative = inhibition [3, 21]: -11.1% [at 38 µM] | outcome [4]: inactive | Potency [5]: > 46 µM | Potency [6]: > 46 µM | Potency [7]: inactive

C[N+]12CCC(CC1)C(OC(=O)C(O)(c1ccccc1)c1ccccc1)C2 (stereo unspecified)
outcome [1]: inactive | activity change, negative = inhibition [3, 21]: -83.7% (active) | outcome [4]: inactive | Potency [5]: > 20.6 µM

COc1ccc(C(=O)c2ccccc2)c(O)c1
outcome [1]: inactive | Potency [2]: 1.58 µM (active) | Potency [8]: > 92 µM | Potency [9]: > 92 µM | Potency [10]: > 92 µM | Potency [11]: > 92 µM | Potency [12]: > 92 µM | Potency [13]: > 92 µM | activity change, negative = inhibition [3, 21]: -6.2% | outcome [4]: inactive | Potency [5]: > 20.6 µM | Potency [6]: > 20.6 µM | Potency [14]: inactive | activity change, negative = cytotoxicity [15]: -13.4% | outcome [16]: inactive | Potency [17]: inactive | viability change, negative = cytotoxic [18]: -8.89% | outcome [19]: inactive

O=C(O)CCc1nc2ccccc2[nH]1
Potency [20]: > 11.4 µM | outcome [1]: inactive | activity change, negative = inhibition [3, 21]: 5.96% [at 7.69 µM] | outcome [4]: inactive

O=C(O)CCNC(=O)c1ccccc1
outcome [1]: inactive | activity change, negative = inhibition [3, 21]: 3.54% | outcome [4]: inactive | Potency [5]: > 20.6 µM

CCc1oc2ccccc2c1C(=O)c1cc(Br)c(O)c(Br)c1
Potency [20]: > 11.4 µM | Potency [5]: > 20.6 µM and > 46 µM | Potency [6]: > 20.6 µM and > 9.22 µM

CCN(CC)CCNC(=O)c1cc(Br)c(N)cc1OC
outcome [1]: inactive | Potency [2]: 10 µM (active) | outcome [4]: inactive

NS(=O)(=O)c1cc(C(=O)O)cc(N2CCCC2)c1Oc1ccccc1
outcome [1]: inactive | Potency [2]: inactive | activity change, negative = inhibition [3, 21]: -7.88% | outcome [4]: inactive | Potency [5]: 2.81 µM (active) | Potency [6]: > 20.6 µM | Potency [7]: inactive

CCc1cc(Cl)c(OC)c(C(=O)NC[C@@H]2CCCN2CC)c1O
outcome [1]: inactive | Potency [2]: 3.98 µM (active) | outcome [4]: inactive | Potency [5]: > 20.6 µM | Potency [6]: > 20.6 µM

CCCN(CCC)S(=O)(=O)c1ccc(C(=O)O)cc1
outcome [1]: inactive | Potency [2]: inactive | Potency [8]: > 92 µM | Potency [9]: > 92 µM | Potency [10]: > 92 µM | Potency [11]: > 92 µM | Potency [12]: > 92 µM | Potency [13]: > 92 µM | activity change, negative = inhibition [3, 21]: 1.18% and -1.81% | outcome [4]: inactive | Potency [5]: > 20.6 µM | Potency [6]: > 20.6 µM | Potency [14]: inactive | activity change, negative = cytotoxicity [15]: -2.58% | outcome [16]: inactive | Potency [17]: inactive | viability change, negative = cytotoxic [18]: -4.3% | outcome [19]: inactive

O=C1C(CCS(=O)c2ccccc2)C(=O)N(c2ccccc2)N1c1ccccc1 (stereo unspecified)
outcome [1]: inactive | Potency [2]: inactive | activity change, negative = inhibition [3, 21]: -0.885% and -5.88% | outcome [4]: inactive | Potency [5]: > 20.6 µM | Potency [6]: > 20.6 µM

NS(=O)(=O)Cc1noc2ccccc12
outcome [1]: inactive | Potency [2]: inactive | activity change, negative = inhibition [3, 21]: -5.42% [at 38 µM] | outcome [4]: inactive | Potency [5]: > 46 µM | Potency [6]: > 46 µM

CN1CCC[C@@H]1CCO[C@](C)(c1ccccc1)c1ccc(Cl)cc1
outcome [1]: inactive | Potency [2]: inactive | outcome [4]: inactive

Nc1ccc(S(=O)(=O)Nc2cnc3ccccc3n2)cc1
Potency [20]: > 11.4 µM | outcome [1]: inactive | Potency [2]: inactive | activity change, negative = inhibition ([3]; at 7.69 µM (top of the series)): -24.5% | activity change, negative = inhibition ([3]; at 17.2 µM (top of the series)): -5.07% | outcome [4]: inactive | Potency [5]: > 20.6 µM and > 46 µM | Potency [6]: > 20.6 µM and > 9.22 µM
